Records with an inconclusive call do not appear. Activity calls are given as the source filed them. Rule for the calls, unless noted: active = hit-call score of the fitted dose curve at least 0.9, where 1 is the maximum; inactive = score below 0.9.
Key:
DIO1 (gene 1733) = test: CCTE_GLTED_hDIO1: CCTE's human Deiodinase 1 (DIO1) Inhibition Assay, Great Lakes Toxicology and Ecology Division (GLTED) Lab (AID 2283987; active = hit-call score of the fitted dose curve at least 0.9, where 1 is the maximum;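 note: isolated human DIO1 enzyme in a cell-free setup rather than cells; enzyme activity read as free iodide liberated from substrate via Sandell-Kolthoff colorimetry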)
In short: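 Chemicals are tested on human DIO1 without cells for 3 h. Uninhibited enzyme frees iodide, which speeds cerium(IV) reduction by arsenic and is read by spectrophotometry.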

[1] = CCTE_Simmons_MITO_max_resp_rate: CCTE's HepG2 Seahorse XF Respirometric Screening Assay at Maximal Respiratory State [uncoupled], Simmons Lab (AID 2284002); details: actives raise or lower the signal
In short: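 Uncoupled (FCCP) respiration of HepG2 cells served as the endpoint, with measurements at 6-minute intervals across a 72-minute run and compounds dosed at 7 concentrations up to 100 uM final.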

[2] = CCTE_Simmons_MITO_viability: CellTiter-Glo Viability Assessment for CCTE's HepG2 Seahorse XF Respirometric Screening Assay [post-hoc], Simmons Lab (AID 2284007; active = hit-call score of the fitted dose curve at least 0.9, where 1 is the maximum)
In short: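 HepG2 cells; test chemical 7 conc. (125 nM–100 uM final) × 90 min; then luminescent ATP detection. DMSO vehicle. Positive control dichlone, 8 conc. from 10 nM to 100 uM final. Loss-of-signal endpoint.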

[3] = CCTE_Shafer_MEA_acute_spike_number: CCTE's Neural Acute Assay for Total Number of Spikes, Shafer Lab (AID 2284008);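 note: curve fitted for decrease in spike count so AC50 reflects inhibitors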
In short: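 Using an adaptive detector set to 8x rms noise, spikes were counted in 40-min windows before and after compound addition (0.03-40 uM) to rat cortical networks at 37 C; the well-level change from baseline was analysed relative to DMSO.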

[4] = CCTE_Shafer_MEA_acute_firing_rate_mean: CCTE's Neural Acute Assay for Mean Firing Rate, Shafer Lab (AID 2284009);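 note: analyzed for loss of signal so actives lower firing rate relative to DMSO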
In short: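 Read-out: well-mean spike rate (spikes/recording length/electrodes), % change from 40 min pre-dose baseline to 40 min with compound. Rat cortical cultures, DIV 13 or 15, 37 C; 0.03-40 uM; DMSO as negative control.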

[5] = CCTE_Harrill_HTTr_Viability_MCF7: CCTE's 6-hour Cell Viability Assessment for the High-Throughput Transcriptomics (HTTr) Platform, in MCF-7 cells cultured in DMEM + 10% fetal bovine serum, Harrill Lab (AID 2284010)
In short: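 Viability measured through PI dye exclusion by high-content imaging at 6 h post-dosing.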

[6] = CCTE_Harrill_HTTr_Apoptosis_MCF7: CCTE's 6-hour Apoptosis Assessment for the High-Throughput Transcriptomics (HTTr) Platform, in MCF-7 cells cultured in DMEM + 10% fetal bovine serum, Harrill Lab (AID 2284011)
In short: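 Apoptosis in MCF-7 cells grown in DMEM with 10% fetal bovine serum was scored after a six hour exposure by high content imaging of caspase-3/7 activation (CellEvent Caspase 3/7 Green), with DMSO serving as negative control and baseline.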

[7] = CCTE_Harrill_HTTr_CellCount_MCF7: CCTE's Cell Proliferation Assessment for the High-Throughput Transcriptomics (HTTr) Platform, Harrill Lab (AID 2284012; active = hit-call score of the fitted dose curve at least 0.9, where 1 is the maximum;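 note: count of Hoechst-stained nuclei per well by high-content imaging in MCF-7 cells; cells exposed to compound for six hours; intended direction is loss of nuclei count meaning fewer cells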)
In short: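 Nuclei counting (Hoechst, high content imaging) in MCF-7 after a 6 h treatment at eight concentrations. Activity fitted bidirectionally, DMSO as negative control.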

[8] = CCTE_Shafer_MEA_acute_burst_number: CCTE's Neural Acute Assay for Single-Electrode Bursts, Shafer Lab (AID 2284013)
In short: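 Rat cortical cultures, DIV 13/15; 40 min baseline, then 40 min with compound 0.03-40 uM, 37 C. Spikes: 300-5000 Hz band-pass, threshold 8x rms noise. Readout = % change in single-electrode bursts vs baseline, loss-of-signal fit.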

[9] = CCTE_Shafer_MEA_acute_burst_duration_mean: CCTE's Neural Acute Assay for Mean Burst Duration, Shafer Lab (AID 2284014);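 note: hits are decreases in mean burst duration relative to DMSO controls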
In short: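 Primary rat cortical neurons on 16-electrode MEA wells, treated on DIV 13 or 15 with compound (0.03-40 uM; ≥3 wells each). 40-min baseline and 40-min exposure recordings at 37 C; percent change in mean burst duration per well versus DMSO.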

[10] = CCTE_Shafer_MEA_acute_interburst_interval_mean: CCTE's Neural Acute Assay for Mean Interburst Interval, Shafer Lab (AID 2284016);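 note: percent change of mean interburst interval versus each well's own pre-dose baseline; curves fitted for decrease in interburst interval relative to DMSO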
In short: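 Primary rat cortical neurons on 16-electrode MEA wells were recorded 40 min at baseline on DIV 13 or 15, then 40 min after compound (0.03-40 uM), at 37 C. Value is percent change in mean interburst interval per well, DMSO as negative control.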

[11] = CCTE_Shafer_MEA_acute_burst_percentage_mean: CCTE's Neural Acute Assay for Percentage of Spikes in a Burst, Shafer Lab (AID 2284017);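 note: curve fitted for loss of signal so potency reflects decreased burst percentage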
In short: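 Primary rat cortical neurons on 16-electrode MEA wells; 40 min baseline recorded at DIV 13 or 15, then 40 min after compound (0.03-40 uM) at 37 C. Well-mean fraction of spikes in single-electrode bursts; percent change from baseline, DMSO as negative control.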

[12] = CCTE_Shafer_MEA_acute_burst_percentage_std: CCTE's Neural Acute Assay for Standard Deviation of Burst Percentage, Shafer Lab (AID 2284018);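 note: fitted in the negative direction so actives lower burst percentage SD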
In short: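 Primary rat cortical neurons on 16-electrode MEA wells were recorded 40 min at baseline (DIV 13 or 15), then 40 min after compound (0.03-40 uM), at 37 C. Well value is SD across electrodes of spikes-in-bursts/total spikes; endpoint is percent change, DMSO-referenced.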

[13] = CCTE_Shafer_MEA_acute_per_network_burst_spike_number_mean: CCTE's Neural Acute Assay for Average Number of Spikes in a Network Burst, Shafer Lab (AID 2284019)
In short: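 Primary rat cortical neurons on 16-electrode MEA wells, DIV 13 or 15, 37 C; 40-min baseline then 40-min recording with compound (0.03-40 uM). Spikes per network burst (total spikes/number of bursts) expressed as percent change from baseline, DMSO reference.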

[14] = CCTE_Shafer_MEA_acute_per_network_burst_spike_number_std: CCTE's Neural Acute Assay for Standard Deviation of Number of Spikes in a Network Burst, Shafer Lab (AID 2284020);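 note: fitted for decrease in spike-number SD versus DMSO so actives lower it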
In short: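 Primary rat cortical neurons on 48-well MEAs (16 electrodes/well) recorded at DIV 13 or 15: 40-min baseline, then 40 min with compound (0.03-40 uM), 37 C. Value is percent change in SD of spikes per network burst, relative to DMSO.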

[15] = CCTE_Shafer_MEA_acute_per_network_burst_electrodes_number_mean: CCTE's Neural Acute Assay for Mean Number of Electrodes in a Network Burst, Shafer Lab (AID 2284021);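 note: curves fitted for decreases only so hits reduce electrodes per burst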
In short: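 Percent change from baseline in average electrode count per network burst, rat cortical cultures on 48-well MEAs; 40-min recordings each side of exposure, DIV 13 or 15; threshold 8x rms noise; DMSO as negative control.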

[16] = molecular target: Nucleoli Translocation, AR (gene 367) (UniProt P10275); test: UPITT_HCI_U2OS_AR_TIF2_Nucleoli_Antagonist: University of Pittsburgh U2OS Androgen Receptor-Transcriptional Intermediary Factor 2 (AR-TIF2) Antagonism High Content Imaging Assay for Nucleoli Translocation (AID 2283997; active = hit-call score of the fitted dose curve at least 0.9, where 1 is the maximum)
Chain of Nucleoli Translocation, AR (gene 367) (P10275 whole entry, looked up, the tested form may be a part): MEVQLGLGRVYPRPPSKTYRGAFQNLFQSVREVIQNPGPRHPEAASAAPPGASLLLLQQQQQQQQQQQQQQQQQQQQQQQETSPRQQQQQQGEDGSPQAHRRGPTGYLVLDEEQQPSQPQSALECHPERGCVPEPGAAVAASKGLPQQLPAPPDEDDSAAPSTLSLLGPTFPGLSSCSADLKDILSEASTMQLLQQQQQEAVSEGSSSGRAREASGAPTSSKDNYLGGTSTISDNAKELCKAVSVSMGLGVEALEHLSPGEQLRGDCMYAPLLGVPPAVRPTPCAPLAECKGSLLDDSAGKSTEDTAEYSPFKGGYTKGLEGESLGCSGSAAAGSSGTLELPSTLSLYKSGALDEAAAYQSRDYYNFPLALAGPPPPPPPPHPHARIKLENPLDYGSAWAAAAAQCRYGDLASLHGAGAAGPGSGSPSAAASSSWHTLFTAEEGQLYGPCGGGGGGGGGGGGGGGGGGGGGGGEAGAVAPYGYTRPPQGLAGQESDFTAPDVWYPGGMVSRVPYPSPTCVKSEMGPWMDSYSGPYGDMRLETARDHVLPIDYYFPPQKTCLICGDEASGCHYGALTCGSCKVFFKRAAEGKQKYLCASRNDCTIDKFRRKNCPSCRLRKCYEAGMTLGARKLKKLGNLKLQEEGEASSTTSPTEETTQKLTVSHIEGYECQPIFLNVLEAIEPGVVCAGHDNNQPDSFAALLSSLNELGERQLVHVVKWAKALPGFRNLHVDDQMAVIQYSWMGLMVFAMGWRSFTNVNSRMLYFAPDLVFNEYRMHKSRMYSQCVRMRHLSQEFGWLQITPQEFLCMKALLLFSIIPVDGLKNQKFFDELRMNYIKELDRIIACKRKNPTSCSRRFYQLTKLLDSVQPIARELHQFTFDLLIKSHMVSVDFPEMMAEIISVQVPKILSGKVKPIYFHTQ
In short: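 U2OS cells expressing RFP-tagged human AR and GFP-tagged TIF2 were imaged by high-content fluorescence microscopy for red AR signal in the nucleolar region. Compounds were screened at 20 uM final (0.2% DMSO), with activity fitted relative to DHT as baseline.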

[17] = molecular target: Nucleoli Translocation, AR (gene 367) (UniProt P10275); test: UPITT_HCI_U2OS_AR_TIF2_Nucleoli_Agonist: University of Pittsburgh U2OS Androgen Receptor-Transcriptional Intermediary Factor 2 (AR-TIF2) Agonism High Content Imaging Assay for Nucleoli Translocation (AID 2283998; active = hit-call score of the fitted dose curve at least 0.9, where 1 is the maximum)
In short: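 High-content images quantify nucleolar accumulation of RFP-fused AR in cells also expressing GFP-TIF2; the endpoint is fitted as signal gain versus DMSO controls across final concentrations of 0.195 to 50 uM.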

[18] = molecular target: Ratio of Nucleoli Translocation and Cytoplasm, AR (gene 367) (UniProt P10275); test: UPITT_HCI_U2OS_AR_TIF2_Nucleoli_Cytoplasm_Ratio_Antagonist: University of Pittsburgh U2OS Androgen Receptor-Transcriptional Intermediary Factor 2 (AR-TIF2) Antagonism High Content Imaging Assay for Ratio of Nucleoli Translocation and Cytoplasm (AID 2283999; active = hit-call score of the fitted dose curve at least 0.9, where 1 is the maximum;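 note: antagonists lower the DHT-driven ratio of nucleolar to cytoplasmic red signal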)
Chain of Ratio of Nucleoli Translocation and Cytoplasm, AR (gene 367) (P10275 whole entry, looked up): as the sequence (P10275 whole entry, looked up, the tested form may be a part) above
In short: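 High-content imaging quantifies the red nucleolar:cytoplasmic fluorescence ratio in U2OS cells with AR-RFP and TIF2-GFP. Final concentrations are 20 uM (screen) or 0.195–50 uM (dose response), analysed against DHT as baseline.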

[19] = molecular target: Ratio of Nucleoli Translocation and Cytoplasm, AR (gene 367) (UniProt P10275); test: UPITT_HCI_U2OS_AR_TIF2_Nucleoli_Cytoplasm_Ratio_Agonist: University of Pittsburgh U2OS Androgen Receptor-Transcriptional Intermediary Factor 2 (AR-TIF2) Agonism High Content Imaging Assay for Ratio of Nucleoli Translocation and Cytoplasm (AID 2284000; active = hit-call score of the fitted dose curve at least 0.9, where 1 is the maximum;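 note: hits raise the red nucleolar to cytoplasm ratio above vehicle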)
In short: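 U2OS cells expressing RFP-tagged human AR and GFP-tagged TIF2 were imaged by high-content fluorescence microscopy. The endpoint is the ratio of nucleolar to cytoplasmic red fluorescence, fitted for gain of signal relative to DMSO. Concentration-response spanned 0.195 to 50 uM final (0.5% DMSO).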

Compound: CCc1cccc(C)c1N(C(=O)CCl)C(C)COC (configuration not stated)
- AC50 (DIO1 (gene 1733)): 64.2 µM (active)
- AC50 [1]: 39.7 µM (active)
- outcome [2]: inactive
- AC50 [3]: 27 µM (active)
- AC50 [4]: 27 µM (active)
- outcome [5]: inactive
- outcome [6]: inactive
- outcome [7]: inactive
- AC50 [8]: 14.8 µM (active)
- outcome [9]: inactive
- outcome [10]: inactive
- AC50 [11]: 10.9 µM (active)
- outcome [12]: inactive
- outcome [13]: inactive
- AC50 [14]: 10.8 µM (active)
- AC50 [15]: 5.76 µM (active)

Compound: CON=C(C(=O)OC)c1ccccc1CON=C(C)c1cccc(C(F)(F)F)c1
- AC50 [1]: 7.03 µM (active)
- outcome [2]: inactive
- AC50 [3]: 0.183 µM (active)
- AC50 [4]: 0.183 µM (active)
- outcome [5]: inactive
- outcome [6]: inactive
- AC50 [8]: 0.191 µM (active)
- outcome [9]: inactive
- AC50 [10]: 4.19 µM (active)
- AC50 [11]: 1.12 µM (active)
- outcome [12]: inactive
- outcome [13]: inactive
- AC50 [14]: 0.59 µM (active)
- AC50 [15]: 13.5 µM (active)

Compound: CCCCOC(=O)c1ccccc1C(=O)O
- outcome [16]: inactive
- outcome [17]: inactive
- outcome [18]: inactive
- outcome [19]: inactive
- outcome [5]: inactive
- outcome [6]: inactive
- outcome [7]: inactive
